In PubChem BioAssay AID2129 (The Scripps Research Institute Molecular Screening Center, 2009) one finds inhibition data, which are given here for 63 compounds.

About 2,200 (0.69%) of roughly 320,000 compounds were called active. Many of the other results were omitted from the sample, so actives are more common in it than they were. Unmarked numbers belong to inactive results.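 The calls were made as follows: active = inhibition above the mean of all tested compounds plus 3 SD, cutoff set per campaign (cut at about 30% in these data); inactive = the rest.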

This test deals with Bcl-2-like protein 1 (Homo sapiens) (UniProt Q07817). The experiment in a line: inhibitors of human Bcl-xL, primary screen, biochemical, fluorescence polarization, HTS (AID 2129).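 Also: 0% = DMSO wells and 100% = unlabeled Bim-BH3 peptide competitor; inhibitors lower millipolarization by displacing the labeled peptide.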 The settings on record: GST-Bcl-xL / FITC-Bim BH3 peptide fluorescence polarization; at 10.9 µM; hits give high values.
Bcl-2-like protein 1 (Homo sapiens), sequence (Q07817 whole entry, looked up): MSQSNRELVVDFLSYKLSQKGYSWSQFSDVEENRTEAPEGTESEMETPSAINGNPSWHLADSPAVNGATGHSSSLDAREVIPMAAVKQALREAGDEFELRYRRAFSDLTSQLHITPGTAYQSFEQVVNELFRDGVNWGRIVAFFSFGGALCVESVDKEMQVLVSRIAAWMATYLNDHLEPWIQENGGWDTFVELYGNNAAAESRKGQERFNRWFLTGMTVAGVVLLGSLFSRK
For the compound `COC(=O)c1sc(=S)n(-c2ccc(Cl)cc2)c1C`, the inhibition is 8.78%.

For the compound `O=C(NC(=S)Nc1ccc(Cl)c(C(=O)O)c1)c1cncc(Br)c1`, the inhibition was -0.3%. With `COc1ccc(CNC(=O)C(C)NCc2ccccc2Cl)cc1` (stereo not drawn) the figure was 2.09%. With `COc1cc(SC)ccc1C(=O)Nc1cc(C)ccn1` the figure was -0.05%. Under `CC1CC(C)CN(S(=O)(=O)c2cccc(C(=O)N3C(=O)c4cccc(N)c4C3=O)c2)C1` (stereo not drawn) stands 30.5% (active).

As for `COc1ccc(CCn2c(=N)c(C(=O)NCC3CCCO3)cc3c(=O)n4cccc(C)c4nc32)cc1OC` (stereo not drawn), the inhibition was 1.5%. Under `CCOCC(=O)NCc1ccc2c(c1)cc(C)n2C` stands 19.5%; under `Cc1ccsc1CNn1cnnc1SCc1ccccc1F`, -10.8%. For `CC(=O)N1CCc2c(sc(NC(=O)CCS(=O)(=O)c3ccc(C)cc3)c2C(N)=O)C1`, the inhibition was 6.13%. Under `Cc1c(C(=O)NC(C)C2CC3CCC2C3)cccc1[N+](=O)[O-]` (stereo not drawn) stands 0.81%; under `O=C(CC1N=C2c3ccccc3N=C(SCc3ccccc3Cl)N2C1=O)NCc1ccco1` (stereo not drawn), 15%. Under `Cc1sc(NC(=O)c2ccc3ncsc3c2)c(C(N)=O)c1C` stands 4.75%; under `CC(C)OC(=O)CN1C(=O)C(=O)c2ccccc21`, 10.2%.

Consider `CC(=O)Nc1ccc(NC(=O)CSC2=NS(=O)(=O)c3ccccc3N2)cc1`, for which the inhibition was 1.27%.

On to `CCOc1ccc2[nH]c(=O)c(CN(Cc3nnnn3CCc3ccccc3)CC3CCCO3)cc2c1` (stereo not drawn), for which the inhibition is 0.19%. Under `COc1ccc(C(=O)NCCNc2ccc([N+](=O)[O-])cn2)cc1` stands -0.8%; under `O=c1onc(-c2c(F)cccc2F)n1-c1ccccc1Cl`, 3.32%. Regarding `O=C(C1CC(=O)N(C2CCCCC2)C1)N1CCN(c2ccccc2)CC1` (stereo not drawn), the inhibition was 3.83%. Under `CCN(c1ccc2c(c1)OCO2)S(=O)(=O)c1cc(Br)cc2c1N(C(=O)C1CC1)CC2` stands 34% (active); under `Cc1cccc(C(=O)OCC(=O)NCC(C)C)c1O`, 2.99%. With `CCOC(=O)N1CCN(Cc2nnc(-c3ccccc3Cl)o2)CC1` the figure was -2.11%; with `COCCCNC(=S)N(Cc1ccccc1)Cc1ccc(F)cc1`, 3.88%; with `NS(=O)(=O)c1ccc(N=Nc2c(O)[nH]c3ccc(Br)cc23)cc1`, 37.1% (active). Turning to `COc1ccccc1CCNC(=O)c1c(C)nn(CC(C)C)c1Cl`, the inhibition is 3.1%. Consider `COc1ccc(Nc2ccc([N+](=O)[O-])cn2)cn1`, for which the inhibition was 47.6% (active). Take `Cc1cc2oc3ccc(NCCC4CCCN4C)cc3c(=O)c2cc1C` (stereo not drawn): the inhibition was 40.9% (active). Under `C[n+]1ccccc1C1CCCC/C1=N\Nc1ccc([N+](=O)[O-])cc1[N+](=O)[O-]` (stereo not drawn) stands -14.1%; under `O=C(c1ccc(F)c(S(=O)(=O)N2CCOCC2)c1)N(CCc1ccccc1)Cc1ccccc1`, 31.7% (active); under `CN(C)C(=O)CSc1n[nH]c(-c2ccco2)n1`, 1.16%. With `O=C(NCC1(N2CCCCC2)CCCCC1)c1ccc(NS(=O)(=O)c2ccc(F)cc2)cc1` the figure was 5.4%; with `CCCCCCn1c(CN2CCCC(C)C2)nc2c1c(=O)n(C)c(=O)n2C` (stereo not drawn), -0.05%; with `COc1ccccc1C(=O)N/C(=C/c1ccc2c(c1)OCO2)C(=O)Nc1cccc(C(=O)O)c1`, 8.09%. Under `O=C(COC(=O)c1ccccc1C(=O)N1CCN(c2ccccc2)CC1)NCc1ccccc1` stands 56.5% (active); under `CC(C)N(C(=O)COC(=O)c1ccccc1C(=O)N1CCN(c2ccc(F)cc2)CC1)C(C)C`, 10.7%. Take `CC[N+](C)(CC)CCC[n+]1c(-c2ccccc2)c2cc(N)ccc2c2ccc(N)cc21`: the inhibition is 123% (active). Under `Cc1ccc(S(=O)(=O)Nc2nc3ccccc3nc2N2CCc3ccccc3C2)cc1` stands 6.46%. Under `CCC1(C)Cc2c(sc3nc(SC)[nH]c(=O)c23)CO1` (stereo not drawn) stands 0.11%; under `COC(=O)/C=C(\Oc1ccccc1)C1(O)CCCCC1`, 1.07%; under `C=CCn1c(SCCOc2ccc(OC)cc2)nnc1C(NC(=O)c1ccc(OC)cc1)C(C)C` (stereo not drawn), 4.55%. For the compound `CCOc1cc(CNCCN(C)C)c(Cl)cc1OCC(=O)NCCc1ccccc1`, the inhibition was -0.08%.

Consider `CSCCC(NC(=O)c1ccco1)C(=O)OCC(=O)Nc1ncc(Cl)c(C)c1Cl` (stereo not drawn), for which the inhibition is 17.7%.

On to `O=C(c1cccs1)n1nc(NCc2ccccc2)nc1NCc1ccccc1`, for which the inhibition is -2.31%. Under `CCn1c(SCc2ccccc2)nc2cc(OC)c(OC)cc2c1=O` stands 3.12%; under `COc1cccc(Nc2ncccc2C(=O)O)c1`, 6.39%; under `Cc1ccc([N+](=O)[O-])c(OCCCNCC(C)O)c1` (stereo not drawn), 8.16%. As to `CC1CC(C)CN(S(=O)(=O)c2cccc3nonc23)C1` (stereo not drawn), the inhibition was 3.55%. Under `Cc1cccc(Nc2nc(NCCO)nc(N3CCCC3)n2)c1` stands -0.55%; under `CCOC(=O)C1=C(O)/C(=C/c2cc(C)n(-c3ccccc3)c2C)N=C1C`, 35.6% (active); under `CNC(C)C#Cc1ccc2sc3cc(OC)c(OC)cc3c(=O)c2c1` (stereo not drawn), 0.94%. With `Cc1ccc(NC(=S)NC(=O)c2ccc(-c3ccccc3)cc2)cc1`, the inhibition is 1.62%. Under `O=c1[nH]c2ccccc2n2c(-c3ccccc3)nnc12` stands 43% (active); under `Cc1cccn2c(=O)c3cc(C#N)c(=O)n(CCCN4CCOCC4)c3nc12`, 28.5%.

For `COc1cc(C(=O)NCc2ccc3c(c2)cc(C)n3C)cc(OC)c1OC`, the inhibition was 33.2% (active). In the case of `CN(C)CCCCCN(C)Cc1cc2ccccc2o1`, the inhibition was 0.68%. With `CC1CCN(C(=O)COC(=O)c2cc(S(=O)(=O)N3CCOCC3)ccc2Cl)CC1` the figure was -2.49%; with `Nc1cccc2c1C(=O)N(Cc1nnc(-c3ccccc3Br)o1)C2=O`, 48% (active). With `CCOC(=O)/C(=C\c1ccc([N+](=O)[O-])cc1)C(=O)c1cc(C(C)=O)c(Nc2ccccc2)s1` the figure was 1.23%. Under `O=C1N[C@@H](Cc2ccccc2)C(=O)N2[C@H]1C[C@]1(Br)c3ccccc3N(S(=O)(=O)c3ccccc3)[C@H]21` stands 10.4%.

`COc1ccc(C2C3=C(CCCC3=O)N(CC(=O)O)C3=C2C(=O)CCC3)cc1`: the inhibition was 7.5%. In the case of `O=C(C1=C(O)C(=O)N(Cc2ccccc2)C1c1ccco1)c1ccco1` (stereo not drawn), the inhibition is 7.06%.

In the case of `O=C1c2ccccc2C(=O)c2c1cccc2N1CCN(Cc2ccccc2)CC1`, the inhibition was 7.24%. On to `O=c1cc(CO)oc(C(Nc2cccc([N+](=O)[O-])c2)c2ccccn2)c1O` (stereo not drawn), for which the inhibition was 13.9%. Take `O=S(=O)([N-]c1nc2ccccc2nc1-[n+]1ccc(Cc2ccccc2)cc1)c1ccc(Br)s1`: the inhibition is 82.6% (active).

As a reminder, the inhibition is the change of the read-out against control, counted positive when it falls.
